Compounds with a hit are over-represented: about 6.9% of the library has one in this group of screens.
Mdm2-MdmX inh – disrupts the human Mdm2-MdmX interaction; O15151+Q00987; inhibition, % at 8 µM; SaOS-2 split-luciferase Mdm2/MdmX complementation, luminescence; 330,000 compounds, 3% hits;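 active = inhibition of at least 50% at 8 µM in the primary screen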
Target sequence (O15151 whole entry, looked up): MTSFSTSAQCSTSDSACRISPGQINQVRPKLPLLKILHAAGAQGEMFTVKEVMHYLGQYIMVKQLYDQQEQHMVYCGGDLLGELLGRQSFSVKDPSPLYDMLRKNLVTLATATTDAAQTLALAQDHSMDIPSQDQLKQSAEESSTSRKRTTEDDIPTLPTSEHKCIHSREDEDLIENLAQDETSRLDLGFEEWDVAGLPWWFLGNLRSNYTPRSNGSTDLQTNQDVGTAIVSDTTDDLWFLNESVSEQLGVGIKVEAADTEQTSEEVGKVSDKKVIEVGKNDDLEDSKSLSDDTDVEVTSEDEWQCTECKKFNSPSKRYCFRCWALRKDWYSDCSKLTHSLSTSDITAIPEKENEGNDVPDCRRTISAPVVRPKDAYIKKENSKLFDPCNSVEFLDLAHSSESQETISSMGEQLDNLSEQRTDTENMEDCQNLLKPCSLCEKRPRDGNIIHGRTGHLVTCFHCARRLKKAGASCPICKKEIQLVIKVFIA
Target sequence (Q00987 whole entry, looked up): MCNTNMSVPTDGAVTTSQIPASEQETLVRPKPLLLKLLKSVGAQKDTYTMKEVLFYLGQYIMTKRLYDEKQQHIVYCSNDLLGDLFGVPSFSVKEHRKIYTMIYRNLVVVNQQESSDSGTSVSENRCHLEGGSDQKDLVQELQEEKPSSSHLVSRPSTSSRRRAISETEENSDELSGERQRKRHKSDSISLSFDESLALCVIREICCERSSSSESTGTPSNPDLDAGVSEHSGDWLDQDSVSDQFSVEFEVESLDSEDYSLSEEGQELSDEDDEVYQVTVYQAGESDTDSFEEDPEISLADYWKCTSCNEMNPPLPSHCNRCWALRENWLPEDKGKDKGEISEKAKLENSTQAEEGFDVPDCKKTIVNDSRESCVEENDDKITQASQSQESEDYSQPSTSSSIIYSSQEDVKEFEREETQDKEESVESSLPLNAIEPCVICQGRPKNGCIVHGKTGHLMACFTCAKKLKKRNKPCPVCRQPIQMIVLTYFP
CSC inhib – blocks cancer stem cells; cancer stem cell-like cells viability, luminescence; inhibition, % at 7.5 µM; 300,000 compounds, 1.1% hits; AID 2717; in the data active = inhibition above about 75%; inconclusive = no clear call, values can overlap the other calls; tested in HMLE shEcad cells
SKKanGAS inh – SKKanGAS growth inhibition; S. pyogenes SKKanGAS, kanamycin growth, BacTiter-Glo, 6 h; AID 1662; 300,000 compounds, 1.3% hits; inhibition, % at 7.5 µM;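 active = mean replicate score, as percent of positive control median, at least 50; inconclusive = mean below 50 but one replicate at or above 50; inactive = mean and every replicate below 50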;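 also: strain carries kanamycin resistance gene driven by streptokinase promoter and grows in 40 µg/ml kanamycin; loss of luminescence reflects streptokinase promoter inhibition or plain growth inhibition; 0% = median of DMSO wells and 100% = positive control at its reference dose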
MPTP inh – inhibitors of mitochondrial permeability transition pore | isolated mouse mitochondria, Ca2+ swelling absorbance, 30 min | inhibition, % at 10 µM | 360,000 compounds, 1.4% hits | AID 602449;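 active = inhibition of 50% or more, scaled per plate between neutral and stimulator controls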;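 also: 0% = DMSO wells given calcium and 100% = 1 mM EGTA wells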
Beta apoptosis – beta cell apoptosis inhibition. 300,000 compounds, 0.8% hits. AID 435005. protection from apoptosis, % (no concentration beside the values). INS-1E cytokine-induced death, ATP luminescence, 48 h; percent of positive-control rescue, neutral wells zero;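 active = Every replicate reaches about 75%, or at least half do and their mean reaches it too, limit read from the data; inconclusive = At least half of replicates reach the limit but their mean does not; inactive = Under half of replicates reach the limit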;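 also: 0% = cytokine-treated negative control wells and 100% = positive control rescue; higher means more ATP so stronger rescue from cytokine killing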
GRIN3A LBD mod – NR3A (human) ligand-binding domain modulation; Tm shift relative to glycine control, % at 25 µM; NR3A LBD differential scanning fluorimetry, Tm shift; 0% = protein alone, 100% = glycine-bound protein; 340,000 compounds, 2.5% hits;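 active = melting temperature shift of at least 10% of the positive control shift, at one fixed dose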
Mdm2-MdmX conf – confirmation of human Mdm2/MdmX interaction inhibitors; shares compounds with Mdm2-MdmX inh; Mdm2-MdmX binding, luminescent assay; inhibition, % at 8 µM; 10,000 compounds, 55% hits; AID 489028; in the data active = inhibition above about 40%
Full FLuc ctr – inhibits full-length luciferase, flagging false Mdm2/MdmX hits | shares compounds with Mdm2-MdmX inh | SaOS-2 full-length luciferase counterscreen, luminescence | inhibition, % at 8 µM | 6,200 compounds, 77% hits | AID 504607;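 active = mean inhibition at 8 µM reaching about 37%, which flags the compound as non-specific, limit read from the data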;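 also: p53-null SaOS-2 cells with luciferase driven by a doxycycline-inducible promoter; compound on cells about two nights before reading with doxycycline added after day one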
* = called active by the depositor; ? = inconclusive; . = not tested or not shown.

SMILES	Mdm2-MdmX inh	CSC inhib	SKKanGAS inh	MPTP inh	Beta apoptosis	GRIN3A LBD mod	Mdm2-MdmX conf	Full FLuc ctr
N/C(CCS(=O)(=O)c1ccc(Cl)cc1)=N\OC(=O)c1ccc(Cl)cc1	55.1*	5.4	-4.5	1.9	-0.5	-1.2	17.8	.
CN(C)C(=O)[C@H]1C[C@H]1[C@@H](O)[C@H](CO)NC(=O)[C@H](Cc1ccccc1)NC(=O)OC(C)(C)C	-3.8	-2.3	1.1	-0.6	3.4	-3.6	.	.
CC(NC(=O)CNC(=O)c1ccco1)c1ccccc1 (stereo not given)	15.5	-0.7	-1.5	-2.8	0.6	0.5	.	.
Oc1c(N=NC(=S)Nc2ccccc2F)c2ccccc2n1Cc1ccccc1F	64.0*	.	79.0*	0.5	45.9	-3.6	48.1*	46.3*
COC(=O)C1=C(C)N(Cc2ccccc2)C(=NCC2CC2)N[C@H]1c1ccccc1	46.4	2.8	.	0.7	6.5	-0.8	.	.
CSc1ccc(Cn2c(C)c(C(=O)NCc3cccc(Cl)c3)sc2=O)cc1	.	.	.	0.0	.	.	.	.
COc1ccc(C(=O)Nc2cccc(NC(=O)c3ccc(OC)c(OC)c3)n2)cc1OC	55.4*	20.5	0.6	0.7	13.6	-0.3	49.1*	89.2*
CCOC(=O)Oc1c(OC)cc(C(=O)O[C@@H]2C[C@@H]3CN4CCc5c([nH]c6cc(OC)ccc56)[C@H]4C[C@@H]3[C@H](C(=O)OC)[C@H]2OC)cc1OC	87.7*	15.2	.	1.1	6.2	-9.4	57.5*	49.0*
CCn1c(SCC(=O)N/N=C(\C)c2ccco2)nnc1-c1ccccc1	0.5	-9.5	2.5	-0.6	-1.9	0.6	.	.
CCC(C)N(CCNC(=O)c1ccc2c(c1)NC(=O)c1ccccc1S2)C1CCCCC1 (stereo not given)	66.9*	16.3	2.7	3.4	2.4	-1.1	47.5*	55.8*
Cc1ccc(C(C(=O)NCc2ccco2)N(C(=O)CNC(=O)c2cccs2)c2ccc(C)cc2)cc1 (stereo not given)	-5.3	-8.5	15.3	-0.7	-7.5	-22.3	.	.
NC(=S)N/N=C\c1c(OCc2ccccc2Cl)ccc2ccccc12	52.7*	28.1	49.7*	-1.2	37.5	4.6	5.0	.
CS(=O)(=O)c1ccc(C(=O)OCC(=O)NC(=O)C2CCCCC2)cc1[N+](=O)[O-]	50.0*	63.9	14.6	0.5	-31.1	18.9*	18.4	.
O=C(/C=C/Nc1ccccc1Br)c1ccccn1	75.3*	-10.9	13.9	1.7	24.6	1.5	75.6*	24.0
CCN(CC)S(=O)(=O)c1ccc(-c2nnc(SCC(=O)N3CCc4ccccc43)o2)cc1	74.7*	-6.0	3.4	1.9	-11.4	-1.5	-11.4	.
CC(C)(C)Nc1nc(Cl)nc(NC(C)(C)C)n1	14.1	-6.7	-1.4	-0.6	4.9	5.6	.	.
COc1ccc(C(=O)NCCNc2ccccc2[N+](=O)[O-])cc1	-113.0	-11.3	-17.1	0.6	-3.7	0.2	.	.
C=CCNC(=O)/C(C#N)=C/c1c(N2CCN(c3ccc(OC)cc3)CC2)nc2c(C)cccn2c1=O	27.7	-8.9	15.6	-1.5	1.3	0.2	.	.
Cc1nc2ncccn2c1-c1csc(Nc2ccccc2)n1	62.0*	-9.4	-5.0	8.9	9.4	-1.6	24.1	.
N#CCCn1cc(/C=C2\NC(=S)N(c3ccccc3)C2=O)c(-c2ccc(-c3ccccc3)cc2)n1	63.3*	-2.2	8.8	3.3	6.2	22.4*	18.6	.
Cc1ccc(C(=O)Nc2ccc(Nc3ccccc3)cc2)cc1C	-62.2	.	3.7	6.1	.	6.5	.	.
Cc1ccc(C(=O)/C=C/Nc2ccc(S(=O)(=O)Nc3cc(C)nc(C)n3)cc2)cc1	10.5	-1.8	27.1	-1.2	.	6.0	.	.
Cc1c(C)n(C)c2ccc(C(=O)N3CCN(c4ccccc4)CC3)cc12	12.1	9.6	17.1	1.3	-9.2	-1.3	.	.

High-throughput results from PubChem.
